Reference: PubChem BioAssay (EPA / NIEHS)
Calls of active or inactive are those of the source. Rule for the calls: active = hit-call score of the fitted dose curve at least 0.9, where 1 is the maximum; inactive = score below 0.9.

Test: CCTE_Padilla_ZF_Score.General: CCTE's 144 Hour Post-fertilization zebrafish Assay Score for General Malformation, Padilla Lab (AID 2284411)
Outline: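 Wild-type zebrafish embryos were plated singly at 6-8 hpf in 10% Hanks' and exposed in sealed wells at 26C until rinsed on 5 dpf. At 6 dpf two blinded assessors scored mortality, hatching and malformations by stereomicroscopy; gain-of-signal versus DMSO.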

Row | SMILES | outcome | AC50
1 | CCCCNc1ccccc1 | inactive | 
2 | O=P(O)(O)OCCC(F)(F)C(F)(F)C(F)(F)C(F)(F)C(F)(F)C(F)(F)F | inactive | 
3 | CCCCCCCCCCCCCCCC[N+](C)(C)Cc1ccccc1 | inactive | 
4 | CCCCCCS | inactive | 
5 | NC(=O)C(F)(F)C(F)(F)C(F)(F)C(F)(F)F | inactive | 
6 | FC(F)(F)C(F)(F)C(F)(F)C(F)(F)C(F)(F)CCI |  | 54.7 µM (active)
7 | Nc1ccc([N+](=O)[O-])cc1O | inactive | 
8 | O=C(O)C(F)(F)C(F)(F)C(F)(F)C(F)(F)C(F)(F)C(F)(F)C(F)(F)C(F)(F)Cl |  | 16.7 µM (active)
9 | FC(F)(F)C(F)(F)C(F)(F)C(F)(F)C(F)(F)C(F)(F)C(F)(F)C(F)(F)F | inactive | 
10 | OCC(F)(F)C(F)(F)C(F)(F)C(F)F | inactive | 
11 | FC(F)(F)C(F)(F)C(F)(F)C(F)(F)CCI | inactive | 
12 | FC(F)(F)C(F)(F)C(F)(F)C(F)(F)C(F)(F)C(F)(F)C(F)(F)C(F)(F)CCS | inactive | 
13 | FC(F)(F)C(F)(F)C(F)(F)C(F)(F)C(F)(F)C(F)(F)CC1CO1 (stereo not drawn) | inactive | 
14 | O=C(O)C(F)(OC(F)(F)C(F)(OC(F)(F)C(F)(OC(F)(F)C(F)(F)C(F)(F)F)C(F)(F)F)C(F)(F)F)C(F)(F)F (stereo not drawn) | inactive | 
15 | FC(F)(Br)C(F)(F)C(F)(F)C(F)(F)C(F)(F)C(F)(F)Br | inactive | 
16 | O=C(O)C(F)(OC(F)(F)C(F)(OC(F)(F)C(F)(F)C(F)(F)F)C(F)(F)F)C(F)(F)F (stereo not drawn) | inactive | 
17 | O=C(O)C(F)(F)C(F)(F)C(F)(F)C(F)(F)F | inactive | 
18 | N=C(N)C(F)(F)C(F)(F)C(F)(F)C(F)(F)C(F)(F)C(F)(F)C(F)(F)F | inactive | 
